Sampled rows, rich in hits. Any-hit rate of the full collection: about 7.9%.
MCF10A rerep – inducers of DNA re-replication in MCF 10A breast cells. MCF 10A DNA re-replication, Hoechst nuclear intensity, 48 h. Potency, µM (doses to about 46.1 µM), for the others: top-dose activity, positive = re-replication, usual class: activators. actives 2.9% (n = 350,000); also: % of control where 0% means no effect; nearly all actives have a fitted effect of over 50% in size
KB-3-1 cytotox – KB-3-1 parental cell cytotoxicity. KB-3-1 viability, CellTiter-Glo ATP luminescence, 72 h. Potency, µM (doses to about 46.1 µM), usual class: cytotoxic. actives 1.4% (n = 400,000); also: % is scaled to controls: 0 for no effect and ±100 for the full control effect; nearly all actives have a fitted effect of over 60% in size
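KB-3-1 cells, DMEM (no phenol red) + 10% FBS; compound by pin transfer, 72 h, 37 °C. Readout: CellTiter-Glo luminescence after 10 min. Data normalized, curve-fitted.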
SW480 rerep – induces DNA re-replication in SW480 colon adenocarcinoma cells; SW480 DNA re-replication, Hoechst DNA content imaging, 48 h; Potency, µM (titrated, usually from 46.1 µM), inactives show top-dose re-replication activation, hits mostly activators; AID 624297; actives 1.8% (n = 340,000); also: % of control where 0% means no effect; nearly all actives have a fitted effect of over 55% in size
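DNA re-replication was detected as more nuclei of elevated Hoechst intensity after 48 hr exposure to compound (23 nL pinned per well of 250 cells).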
HT1080-NT tox – kills 2HG-producing HT-1080-NT fibrosarcoma cells. Potency, µM (series often up to 46.1 µM), for the others: at the top dose activity, negative = less viability, actives largely listed as cytotoxic. actives 1.6% (n = 360,000). HT-1080-NT fibrosarcoma viability, CellTiter-Glo ATP luminescence, 48 h;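 also: NT is the 2HG producing partner of a matched IDH1 knockdown line; 0% = DMSO-treated cells and -100% = media-only wells without cells; nearly all actives have a fitted effect of over 55% in size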
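Toxicity toward the 2HG-producing NT line was scored as %Activity, normalised to DMSO and no-cell wells, from CellTiter-Glo luminescence after 48 hours' treatment.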
HT1080 IDH1KD tx – HT-1080 IDH1 knockdown cell toxicity (counter line) | Potency, µM (top dose mostly 46.1 µM), for the others: top-dose activity, negative = toxicity, most hits filed as cytotoxic | AID 686971 | HT-1080 IDH1 knockdown viability, ATP luminescence, 48 h | actives 2% (n = 360,000);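 also: 0% = DMSO wells and -100% = cell-free medium wells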
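CellTiter-Glo luminescence after 48 h compound exposure at 37 degrees C of IDH1-knockdown HT-1080 cells in 5% FBS RPMI. %Activity scaled between DMSO wells and cell-free media wells, with curves fitted and assigned curve classes.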
KB-V1 MDR tox – KB-V1 MDR subline cytotoxicity; KB-V1 MDR cells viability, CellTiter-Glo, 72 h; Potency, µM (titrated, usually from 46.1 µM), actives largely listed as cytotoxic; actives 3.4% (n = 400,000); also: % is scaled to controls: 0 for no effect and ±100 for the full control effect; nearly all actives have a fitted effect of over 60% in size
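qHTS viability screen in drug-selected KB-V1 MDR cells: 72 h compound treatment at 37 degrees C, ATP luminescence end point.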
The depositor's hits bear a star; i = inactive; ? = inconclusive; . = not tested or not shown; [ ] = remark or other dose. Calls follow the shape of the dose curve; as a rule, active = well fitted curve in the direction sought with a large enough effect; inconclusive = small, poorly fitted or top-dose-only effect, or another doubt; inactive = no such curve, though single readings can be large; an effect the other way counts as inactive or inconclusive. Potency is read from the fitted curve at half-maximal effect.

SMILES	MCF10A rerep	KB-3-1 cytotox	SW480 rerep	HT1080-NT tox	HT1080 IDH1KD tx	KB-V1 MDR tox
CN(CCOc1ccccc1)C(=O)C1CCC(=O)N(CCCN2CCCC2=O)C1 (stereo not given)	0.3%	i	?	12.5%	5.5%	i
Cn1c(=O)c2c(ncn2CC(=O)Nc2cccc(Cl)c2Cl)n(C)c1=O	.	i	.	.	.	i
O=C(O)c1cc2c(cc1NC(=O)C1CCCC1)OCCO2	9.6%	i	-5.1%	0.6%	7.1%	i
COc1ccc(C(C)=O)cc1CN(c1ccccc1OC)S(=O)(=O)c1cccs1	-6.8%	i	-104.2%	-11.4%	-22.4%	i
c1csc(-c2nn3c(C4COc5ccccc5O4)nnc3s2)c1 (stereo not given)	?	i	3.66µM*	-3.8%	11.4%	?
NNc1cc2c(nn1)CCN(C(=O)c1ccccc1)C2	.	18.4µM*	.	?	?	i

Screening data (PubChem)
